Hit rate of the full screen: of about 63,000 compounds, about 1,100 (1.7%) were called active.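 The calls were made as follows: active = compounds whose percent cytotoxicity in the single-dose primary screen, scaled between solvent and toxic-drug controls, exceeds 50; inactive = the rest.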 The list comes from a sample in which actives are over-represented; it also holds similar structures and randomly drawn compounds. Results with a measured potency or affinity are listed apart.
experiment: cytotoxicity in KRAS-transformed pancreatic duct cells, primary screen, cell-based, fluorescence, HTS (AID 431); details: HPDE-C7K KRASV12 cells, Alamar Blue viability, 48 h; at 10 µM; active compounds read high;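 also: 0% = DMSO solvent wells and 100% = doxorubicin-treated wells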

Row | Structure (SMILES) | cytotoxicity
1 | C=CCc1c(C)c(C#N)c2nc3ccccc3n2c1NCCN(C)C | 5.5% (inactive)
2 | Cc1ccc2ncccc2c1NS(=O)(=O)c1ccccc1 | -4.5% (inactive)
3 | CCOC(=O)Nc1ccc2c(c1)N(C(=O)CCN1CCOCC1)c1ccccc1S2 | 0.3% (inactive)
4 | COc1cc(C2Nc3cccc4cccc(c34)N2)cc(OC)c1O | 41.5% (inactive)
5 | CSc1nc(SCC(=O)NCc2ccco2)c2c3c(sc2n1)COC(C)(C)C3 | 50.1% (active)
6 | CCn1c(N)c(C(=O)NCc2ccco2)sc1=S | -5.3% (inactive)
7 | CCOc1ccc(NC(=O)CSc2nnc(C)n2CCCOC)cc1 | -3.5% (inactive)
8 | CC[C@]1(O)CC2CN(CCc3c([nH]c4ccccc34)[C@@](C(=O)OC)(c3cc4c(cc3OC)N(C=O)[C@H]3[C@@](O)(C(=O)OC)[C@H](OC(C)=O)[C@]5(CC)C=CCN6CC[C@]43[C@@H]65)C2)C1 (stereo not given in full) | 72.5% (active)
9 | O=C(Nc1ccc2oc(Cc3ccc(Cl)cc3)nc2c1)c1cccnc1 | 58.3% (active)
10 | Cc1cc(C)c2c(CN3CCN(C)CC3)cc(=O)oc2c1 | 9.6% (inactive)
11 | Cc1ccc(C2CC(=O)c3cnc(N4CCN(c5ccccc5)CC4)nc3C2)cc1 (stereo not given) | 17.2% (inactive)
12 | O=C(CSc1ncc(-c2ccc(F)cc2)[nH]1)Nc1cccc(O)c1 | 25.6% (inactive)
13 | O=C(O)c1cc(-c2ccccc2)nc2ccccc12 | 2% (inactive)
14 | CSc1nc(NCc2ccco2)c2c3c(sc2n1)CN(C)CC3 | -5.3% (inactive)
15 | CCOC(=O)c1[nH]c(C)c(C(=O)Nc2ccccc2F)c1C | 37.9% (inactive)
16 | Cc1occc1-c1nc(-c2ccncc2)no1 | -13.6% (inactive)
17 | CCOC(=O)Nc1sc(=S)n(C)c1C | -11.2% (inactive)
18 | CN(C)c1ccc(CN2CCCC(O)C2)cc1 (stereo not given) | 4.1% (inactive)
19 | COc1ccc(CCn2c(N)c(C#N)c3nc4ccccc4nc32)cc1OC | -1.9% (inactive)
20 | COc1ccc(CCNC(=O)COc2ccc(S(=O)(=O)N3CCOCC3)cc2)cc1 | 8.2% (inactive)
21 | O=S(=O)(Nc1cccc2cccnc12)c1ccc(S(=O)(=O)N2CCCC2)cc1 | 70.3% (active)
22 | O=C(CSc1nc2sc3c(c2c(=O)n1-c1ccccc1)CCCC3)NCc1ccco1 | 71.9% (active)
23 | Cn1c(=O)c2c(nc(NCCCN3CCOCC3)n2Cc2ccc(Cl)c(Cl)c2)n(C)c1=O | -1.2% (inactive)
24 | CCC(C)Nc1nc(-c2cccc(OC)c2O)nc2ccccc12 (stereo not given) | 114% (active)

Row | Structure (SMILES) | cytotoxicity
25 | O=C(CN(Cc1ccco1)C(=O)CNS(=O)(=O)c1ccccc1)NCc1ccc(F)cc1 | 2.2% (inactive)
26 | Fc1ccc(Cn2nnnc2CN2CCN(C3CCCC3)CC2)cc1 | 5.5% (inactive)
27 | COc1cccc2sc(Nc3nc(-c4ccccn4)cs3)nc12 | 58.6% (active)
28 | O=C(Nc1nnc(-c2cccs2)o1)c1cccc(F)c1 | 21.9% (inactive)
29 | COc1ccc(NC(=O)N(CCCN(C)C)Cc2cc3cc(OC)ccc3[nH]c2=O)cc1 | -3% (inactive)
30 | COC(=O)CSC1=C(C#N)C(c2ccccc2)CC(=O)N1 (stereo not given) | -15.7% (inactive)
31 | COc1ccc(C(=O)Oc2c(CN3CCOCC3)cc(Cl)c3cccnc23)cc1OC | 13.7% (inactive)
32 | Cc1ccc2nc(NC3=NCN(Cc4ccc5c(c4)OCO5)CN3)nc(C)c2c1 | 12.9% (inactive)
33 | CC(=O)NC(c1ccco1)c1ccc2cccnc2c1O (stereo not given) | 23.7% (inactive)
34 | CC1CCCN(C(=O)c2ccc3nc[nH]c3c2)C1 (stereo not given) | -23.2% (inactive)
35 | C[C@]12CC[C@@H]3c4ccc(O)cc4CC[C@H]3[C@@H]1CC[C@@H]2OC(=O)CCC(=O)O | -1.7% (inactive)
36 | CC(C)OC(=O)CSc1nnc(-c2cnccn2)n1C | -7.5% (inactive)
37 | Cc1cc2n(n1)C(c1ccccc1Cl)Nc1ccccc1-2 (stereo not given) | 18.6% (inactive)
38 | O=S1(=O)Nc2c(ccc3cccnc23)-c2ccccc21 | 86% (active)
39 | CCOC(=O)c1ccc(NC(=O)c2nn(CC)cc2Br)cc1 | 0.8% (inactive)
40 | Cc1cc(Cl)ccc1OCc1nc(-c2ccc(O)cc2)n[nH]1 | 86.2% (active)
41 | C/C=C/COC(=O)c1[nH]c2c(c1C)C(=O)CC(c1ccco1)C2 (stereo not given) | 69.1% (active)
42 | C#CCOC(=O)CCC(=O)Nc1cc(OC)nc(OC)n1 | -8% (inactive)
43 | COc1ccc(OC)c(NC(=O)CN2CCC(C(=O)c3ccc(C)cc3)CC2)c1 | 4.8% (inactive)
44 | c1ccc(-c2nc(NCC3CCCO3)c3ccccc3n2)nc1 (stereo not given) | 9.5% (inactive)
45 | COC(=O)c1ccc(CN(c2ccc(C)cc2)S(=O)(=O)c2ccc3c(c2)OCCO3)o1 | 7.1% (inactive)
46 | O=C(O)c1ccc2cccc(Cl)c2c1O | 24.3% (inactive)
47 | OCc1nnn(-c2cccc(C(F)(F)F)c2)c1CO | -2.5% (inactive)
48 | COc1ccc(-c2noc(C3CCCN(C(=O)c4cccs4)C3)n2)cc1 (stereo not given) | -10.3% (inactive)

Row | Structure (SMILES) | cytotoxicity
49 | O=C(O)c1[nH]c2ccc(Cl)cc2c1CC(=O)N1CCN(C(=O)c2ccco2)CC1 | 3.2% (inactive)
50 | Cc1cc(NS(=O)(=O)c2ccc(C3CCCCC3)cc2)no1 | -3% (inactive)
51 | Cc1nc2ccc(NC(=O)N3CCOCC3)cc2s1 | -19.1% (inactive)
52 | COc1cc(C2=NOC(C(=O)NCc3ccc(F)cc3)C2)cc(OC)c1OC (stereo not given) | 55.1% (active)
53 | Cn1c(=O)n(C)c2cc(NC(=O)CSc3nnc(-c4ccccc4O)n3-c3ccccc3)ccc21 | 12.8% (inactive)
54 | O=C(O)c1cccc(Cn2cc(Br)cn2)c1 | -3.7% (inactive)
55 | Cc1cc(C)n(CC(O)Cn2c3ccccc3c3ccccc32)c(=O)n1 (stereo not given) | 11.5% (inactive)
56 | COc1cc2nc(N3CCN(C(=O)C4COc5ccccc5O4)CC3)nc(N)c2cc1OC (stereo not given) | 43.4% (inactive)
57 | CCOC(=O)c1c(N)sn(-c2ccccc2)c1=S | 13.3% (inactive)
58 | CC1CCCCC1NC(=O)CN1CCN(Cc2ccccc2Cl)C1=O (stereo not given) | -7.1% (inactive)
59 | Nc1nc(-c2ccc3c(c2)OCCO3)cs1 | -0.3% (inactive)
60 | O=C(Nc1ccccc1Cl)c1cnccn1 | -6.1% (inactive)
61 | Cc1ccc(CNc2ccc3c(c2)OCO3)c(C)c1 | 64.8% (active)
62 | CCOC(=O)c1[nH]c2ccc(OCC)cc2c1NC(=O)CN1CCN(c2ccccc2)CC1 | 7.4% (inactive)
63 | O=C(COC(=O)c1ccc(Br)c(S(=O)(=O)N2CCOCC2)c1)NCC1CCCO1 (stereo not given) | -3.7% (inactive)
64 | Cc1ccc(-c2nnn(CC(=O)Nc3ccc(S(=O)(=O)N4CCC(C)CC4)cc3)n2)cc1 | -2.5% (inactive)
65 | Cc1ccccc1C(=O)Nc1nnc(-c2ccc(F)cc2)o1 | 10.5% (inactive)
66 | CCOC(=O)C1=C(N)n2c(s/c(=C\c3ccco3)c2=O)=C(C(=O)OC(C)C)C1c1ccco1 (stereo not given) | 0.1% (inactive)
67 | Cn1c(=O)c2c(nc(NCc3cccnc3)n2Cc2cccc(C(F)(F)F)c2)n(C)c1=O | -17.6% (inactive)
68 | CCOc1cc(N2CCOCC2)c(OCC)cc1NC1=NCCCCC1 | -3.3% (inactive)
69 | COc1ccc(CN2CCN(S(=O)(=O)c3ccc(NC(C)=O)cc3)CC2)cc1OC | -2.4% (inactive)
70 | CCC(c1nnnn1Cc1ccccc1)N(Cc1ccco1)Cc1cc2cc(OC)ccc2[nH]c1=O (stereo not given) | 22.2% (inactive)
71 | OC(CN1CCOCC1)CN1CCOCC1 | 13.2% (inactive)
72 | Fc1cc2ncn(Cc3ccccc3)c2cc1F | -20.3% (inactive)

Row | Structure (SMILES) | cytotoxicity
73 | CCOC(=O)c1[nH]c2ccc(C)cc2c1N=CN(CC)CC | 4.8% (inactive)
74 | CCCOC(=O)c1ccc(-c2c(C)noc2-c2ccc(OC)cc2O)o1 | 1.5% (inactive)
75 | Cn1c(SCC(=O)NCc2cccs2)nnc1-c1cccs1 | -2.7% (inactive)
76 | COc1cccc(Oc2nnnn2-c2ccccc2)c1 | -16.1% (inactive)
77 | O=C(Oc1cccc(Br)c1)c1cccnc1 | -13.7% (inactive)
78 | Cc1ccc2c(c1)NC(=O)C(CC(=O)NCCN(C)C)O2 (stereo not given) | -2.3% (inactive)
79 | Cc1cc(N2C(=O)C(=O)/C(=C(/O)c3ccccc3)C2c2cccc(Br)c2)no1 (stereo not given) | 0.9% (inactive)
80 | O=C1CC(C(=O)Nc2ccccc2C(=O)O)C(c2ccccc2)O1 (stereo not given) | -6.7% (inactive)
81 | CCCc1nc(SCC(=O)N2CCN(c3ccccc3)CC2)c2c(=O)n(C)c(=O)n(C)c2n1 | 0.7% (inactive)
82 | COC(=O)c1ccc(C(=S)N2CCOCC2)cc1 | -0.4% (inactive)
83 | N#CCCCSc1nnc(-c2ccc(Cl)cc2)n1-c1ccccc1 | -16.4% (inactive)
84 | O=C(CCCn1c(=S)[nH]c2ccccc2c1=O)NCc1ccco1 | -11% (inactive)
85 | CCOC(=O)c1[nH]c2c(c1C)C(=O)CC(c1ccc(F)cc1)C2 (stereo not given) | 58.4% (active)
86 | Cc1cc(NC(=O)NC(=O)c2cccc(OC(F)(F)C(F)F)c2)n[nH]1 | -3.6% (inactive)
87 | CC1(C)CC(=O)C2=C(C1)NC(SCC(=O)Nc1ccccc1)=C(C#N)C2c1ccco1 (stereo not given) | -6.1% (inactive)
88 | CC(=O)C1=C(O)C(=O)N(Cc2ccco2)C1c1ccc(F)cc1 (stereo not given) | 8.7% (inactive)
89 | Cc1cc(C(=O)OCC(=O)c2c(N)n(C)c(=O)n(C)c2=O)c(C)n1-c1ccccc1 | 1.3% (inactive)
90 | Cn1c(=O)oc2cc(S(=O)(=O)NCCc3ccccc3)ccc21 | -10.4% (inactive)
91 | CCCCn1c(NC(=O)CC)c(C#N)c2nc3ccccc3nc21 | -5.1% (inactive)
92 | CC[C@]1(O)C[C@@H]2CN(CCc3c([nH]c4ccccc34)[C@@](C(=O)OC)(c3cc4c(cc3OC)N(C)[C@H]3[C@@](O)(C(=O)OC)[C@H](OC(C)=O)[C@]5(CC)C=CCN6CC[C@]43[C@@H]65)C2)C1 | 74.9% (active)
93 | c1ccc2c(c1)nc(N1CCOCC1)c1c3ccccc3[nH]c21 | -52.3% (inactive)
94 | Cc1cc2cc(CNC(=O)c3ccc4c(c3)OCO4)ccc2[nH]1 | 15.6% (inactive)
95 | Cc1ccc(C)c(N(CC(=O)NCc2ccc3c(c2)OCO3)C(=O)CCC(=O)Nc2ccccn2)c1 | -28% (inactive)

From PubChem BioAssay AID431 (Sanford-Burnham Center for Chemical Genomics, 2006)
